# Measurements as given in PubChem BioAssay (NCATS).
# Several values for one entry are separate records, joined by “and”; a condition that tells them apart may be missing. Equal values may be shown once. Records with an inconclusive call do not appear. Activity calls are given as the source filed them. Unless noted, the rule behind the calls is not given here.
# Key:
# [1] = target: Hexokinase-4 (Homo sapiens) + Glucokinase regulatory protein (Homo sapiens) (UniProt P35557+Q14397); test: qHTS assay for inhibitors of recombinant human GCK-GKRP interaction: HTRF assay (AID 743207; active = well fitted curve in the direction sought with a large enough effect; an effect the other way counts as inactive or inconclusive;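 note: 0% = DMSO with GCK present and -100% = DMSO wells lacking GCK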)
# Sequence of Hexokinase-4 (Homo sapiens) + Glucokinase regulatory protein (Homo sapiens) (P35557 whole entry, looked up): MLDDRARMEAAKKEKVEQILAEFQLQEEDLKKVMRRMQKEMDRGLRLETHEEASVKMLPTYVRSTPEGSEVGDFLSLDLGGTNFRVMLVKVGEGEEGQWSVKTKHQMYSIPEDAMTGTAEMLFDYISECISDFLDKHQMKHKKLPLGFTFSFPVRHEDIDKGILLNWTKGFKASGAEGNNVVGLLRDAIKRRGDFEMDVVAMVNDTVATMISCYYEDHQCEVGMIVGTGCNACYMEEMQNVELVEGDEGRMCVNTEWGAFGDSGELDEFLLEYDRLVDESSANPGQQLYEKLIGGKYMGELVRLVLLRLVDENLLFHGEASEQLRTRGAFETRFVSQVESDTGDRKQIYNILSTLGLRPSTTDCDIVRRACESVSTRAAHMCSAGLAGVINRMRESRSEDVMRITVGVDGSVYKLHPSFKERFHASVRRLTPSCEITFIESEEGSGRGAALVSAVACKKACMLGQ
# Sequence of Hexokinase-4 (Homo sapiens) + Glucokinase regulatory protein (Homo sapiens) (Q14397 whole entry, looked up): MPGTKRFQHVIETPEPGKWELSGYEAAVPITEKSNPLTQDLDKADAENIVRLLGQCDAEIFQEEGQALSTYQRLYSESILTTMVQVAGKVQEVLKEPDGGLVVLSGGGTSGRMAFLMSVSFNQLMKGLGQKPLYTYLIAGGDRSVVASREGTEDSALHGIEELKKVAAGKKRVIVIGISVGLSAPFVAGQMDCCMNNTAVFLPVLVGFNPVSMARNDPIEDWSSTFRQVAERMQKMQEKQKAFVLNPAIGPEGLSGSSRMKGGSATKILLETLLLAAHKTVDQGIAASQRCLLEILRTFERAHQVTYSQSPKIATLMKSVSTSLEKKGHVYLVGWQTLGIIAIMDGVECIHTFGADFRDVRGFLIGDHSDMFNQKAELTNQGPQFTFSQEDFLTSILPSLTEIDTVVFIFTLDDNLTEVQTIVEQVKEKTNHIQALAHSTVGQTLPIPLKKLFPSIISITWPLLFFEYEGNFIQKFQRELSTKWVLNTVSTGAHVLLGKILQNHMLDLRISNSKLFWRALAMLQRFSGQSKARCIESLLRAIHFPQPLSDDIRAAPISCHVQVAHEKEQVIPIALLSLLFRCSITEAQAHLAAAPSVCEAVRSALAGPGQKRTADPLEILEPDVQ
# In short: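 Steps: dispense GCK–GKRP complex (5 nM each, GST- and FLAG-tagged) with 2 uM S6P; pin in compounds; add XL665/Eu-cryptate-labelled antibodies; incubate 60 min at room temperature; read time-resolved FRET at 665 and 615 nm.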
# [2] = qHTS Assay for Identifying Gametocytocidal Compounds (AID 743244; active = well fitted curve in the direction sought with a large enough effect; an effect the other way counts as inactive or inconclusive; note: potency is the fitted concentration of half-maximal effect;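 for max response: % is set by controls: 0 for no effect and ±100 for the full control effect; actives lower the fluorescent signal which means gametocytes are killed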); conditions: P. falciparum 3D7 stage III-V gametocytes, alamarBlue, 72 h; max response: stronger effect = lower value
# In short: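 A resazurin-based viability read-out was applied to mature P. falciparum gametocytes: 72 h compound treatment, then 24 h dye incubation, with falling fluorescence signalling gametocytocidal effect.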
# [3] = qHTS assay for cell viability of HEK293 cells (AID 743288; active = well fitted curve in the direction sought with a large enough effect; an effect the other way counts as inactive or inconclusive; note: % is set by controls: 0 for no effect and ±100 for the full control effect; nearly all actives have a fitted effect of over 50% in size); conditions: ATP luminescence (CellTiter-Glo), 18 h; max response: stronger effect = lower value
# In short: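 Quantitative high-throughput screen: compounds were pinned onto parental HEK293 cells (2,000 per well) after a minimum 5 h settling at 37 C, incubated 18 h at 37 C, and intracellular ATP measured by luciferase luminescence.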
# [4] = qHTS assay for cell viability of the p53RE-bla HCT-116 cell line (AID 743292; active = well fitted curve in the direction sought with a large enough effect; an effect the other way counts as inactive or inconclusive; note: % is set by controls: 0 for no effect and ±100 for the full control effect; nearly all actives have a fitted effect of over 55% in size)
# In short: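 In this qHTS counter-screen, metabolically competent p53RE-bla HCT-116 cells were counted via their ATP content. Compounds were applied for 16 h at 37 C and luciferase-coupled luminescence was measured.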
# [5] = qHTS profiling of the MIPE4 collection as inhibitors of Plasmodium falciparum (3D7) proliferation (AID 743344);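 note: scaled between DMSO vehicle wells and 0.29 µM artemisinin as full inhibition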; conditions: P. falciparum 3D7 in erythrocytes, SYBR Green DNA fluorescence, 72 h; at 28.5 µM (top of the series)
# In short: (§1)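 Parasite DNA was quantified by SYBR Green I fluorescence (ex 485, em 535 nm) after overnight lysis in saponin/Triton buffer at room temperature. Cultures at 0.3% parasitemia and 2.5% hematocrit were first exposed to compound for 72 h at 37 C; signals were normalised to artemisinin (0.29 uM) and vehicle wells.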
# [6] = qHTS profiling of the MIPE4 collection as inhibitors of Plasmodium falciparum (DD2) proliferation (AID 743345); conditions: P. falciparum Dd2 in erythrocytes, SYBR Green DNA, 72 h; at 28.5 µM (top of the series) unless noted
# In short: as §1
# [7] = qHTS profiling of the MIPE4 collection as inhibitors of Plasmodium falciparum (DD2) proliferation (Rep 2) (AID 743346); conditions: P. falciparum Dd2 in erythrocytes, SYBR Green DNA, 72 h; at 28.5 µM (top of the series)
# In short: as §1
# [8] = qHTS profiling of the MIPE4 collection as inhibitors of Plasmodium falciparum (HB3) proliferation (AID 743347);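 note: plate controls were DMSO vehicle wells for no effect and artemisinin wells for full effect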; conditions: P. falciparum HB3 in erythrocytes, SYBR Green DNA, 72 h; at 28.5 µM (top of the series)
# In short: as §1
# [9] = qHTS profiling for inhibitors of Plasmodium falciparum (3D7) proliferation (AID 743322);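 note: infected erythrocytes exposed to compound for 72 h before lysis; 100% = DMSO vehicle wells and 0% = 0.29 µM artemisinin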; conditions: P. falciparum 3D7 proliferation; at 28.7 µM (top of the series) unless noted
# In short: as §1
# [10] = qHTS profiling for inhibitors of Plasmodium falciparum (DD2) proliferation (AID 743323); conditions: lower = more inhibition; at 28.7 µM (top of the series) unless noted
# In short: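 1536-well qHTS; infected RBCs 0.3% parasitemia/2.5% Hct final; cpd 72 h 37 C 5% CO2; lysis buffer + SYBR Green I, o/n RT dark; FI 485/535; norm. to 0.29 uM artemisinin and DMSO, plate-stack corrected.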
# [11] = qHTS profiling for inhibitors of Plasmodium falciparum (HB3) proliferation (AID 743324; active = well fitted curve in the direction sought with a large enough effect; an effect the other way counts as inactive or inconclusive;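 note: 100% = DMSO vehicle wells and 0% = artemisinin-treated control wells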); conditions: Plasmodium falciparum HB3 blood-stage proliferation; at 28.7 µM (top of the series) unless noted
# In short: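 SYBR Green fluorescence (485 ex/535 em) of lysed cultures, incubated overnight at room temperature in the dark, quantifies parasite DNA. Infected erythrocytes at 0.3% parasitemia and 2.5% hematocrit were exposed 72 h; values normalized to DMSO and 0.29 uM artemisinin controls.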
compound,measurement,setting,value
NCCc1c[nH]c2ccccc12,outcome,[1],inactive
same,max response,[2],11% (inactive)
CC(C)(O)C(=O)Nc1ccc([N+](=O)[O-])c(C(F)(F)F)c1,max response,[3],-8.24% (inactive)
same,Potency,[4],inactive
same,"parasite growth, % of DMSO control",[5],82.8%
same,"parasite growth remaining, % of DMSO control (lower = more inhibition)",[6],97.4%
same,"parasite growth, % of control (lower = inhibition)",[7],70.6%
CC[C@@]1(O)C(=O)OCc2c1cc1n(c2=O)Cc2cc3ccccc3nc2-1,outcome,[1],inactive
same,max response,[2],-1.6% (inactive)
same,"parasite growth remaining, % of DMSO control (lower = more inhibition)",[6],12.9%
same,"parasite growth, % of control (lower = inhibition)",[7],19.3%
same,"growth, % of control",[8],5.89%
C/C=C(/C)C(=O)O[C@H]1C(C)=C2[C@H]([C@@H]1OC(=O)CCCCCCC)[C@@](C)(OC(C)=O)C[C@H](OC(=O)CCC)[C@@]1(O)[C@H]2OC(=O)[C@@]1(C)O,outcome,[1],inactive
same,remaining parasite growth % (stronger effect = lower value),[9],-0.149%
same,"activity, percent of control",[10],1.02%
CO[C@H]1CCC(O[C@H]2C[C@H]([C@]3(C)CC[C@]4(C[C@H](O)[C@@H](C)[C@@H]([C@@H](C)C=C(C)C(=O)[C@H](C)C[C@H](C)C(=O)O)O4)O3)O[C@]3(O[C@@H]([C@H]4O[C@@](O)(CO)[C@H](C)C[C@H]4C)C[C@H]3C)[C@H]2C)O[C@H]1C (stereo partly drawn),"parasite growth, % of DMSO control",[5],11.2%
same,"parasite growth remaining, % of DMSO control (lower = more inhibition)",[6],5.36%
same,"parasite growth, % of control (lower = inhibition)",[7],23.1%
CC[N+]1(CCOC(=O)C(O)(c2ccccc2)c2ccccc2)CCCCC1,max response,[2],2.2% (inactive)
COCC1(CO)C(=O)C2CCN1CC2 (stereo not drawn),"parasite growth, % of DMSO control",[5],94.3%
same,"parasite growth remaining, % of DMSO control (lower = more inhibition)",[6],85.2%
same,"parasite growth, % of control (lower = inhibition)",[7],42%
CC(=O)OCC1=C(C(=O)O)N2C(=O)[C@@H](N)[C@@H]2SC1,"parasite growth, % of DMSO control",[5],90.9%
same,"parasite growth remaining, % of DMSO control (lower = more inhibition)",[6],97.8%
same,"parasite growth, % of control (lower = inhibition)",[7],77.5%
c1ccc(CCCN2CCN(CCOC(c3ccccc3)c3ccccc3)CC2)cc1,outcome,[1],inactive
same,"parasite growth remaining, % of DMSO control (lower = more inhibition)",[6],25.6%
same,"parasite growth, % of control (lower = inhibition)",[7],18.7%
same,"growth, % of control",[8],19.2%
CC(C)[C@H]1C(=O)N[C@H](CO)Cc2c[nH]c3cccc(c23)N1C,remaining parasite growth % (stronger effect = lower value),[9],107%
same,"activity, percent of control",[10],97.3%
same,"remaining proliferation (% of control), lower = more inhibition",[11],80%
same,"parasite growth remaining, % of DMSO control (lower = more inhibition)",[6],97.6%
same,"parasite growth, % of control (lower = inhibition)",[7],147%
same,"growth, % of control",[8],88.8%
CN(C)[C@@H]1C(=O)C(C(N)=O)=C(O)[C@@]2(O)C(=O)C3=C(O)c4c(O)cccc4[C@@](C)(O)[C@H]3[C@H](O)[C@@H]12,max response,[2],-4.72% (inactive) and -5.37% (inactive)
same,max response,[3],-3.99% (inactive) and -10.9% (inactive) and -2.39% (inactive)
same,Potency,[4],inactive
same,"parasite growth remaining, % of DMSO control (lower = more inhibition)",[6],45.1%
same,"parasite growth, % of control (lower = inhibition)",[7],32%
CC1=NN=C(c2ccc(N)cc2)c2cc3c(cc2C1)OCO3,outcome,[1],inactive
same,max response,[2],7.34% (inactive)
same,"parasite growth, % of DMSO control",[5],133%
same,"parasite growth remaining, % of DMSO control (lower = more inhibition)",[6],108%
same,"parasite growth, % of control (lower = inhibition)",[7],93%
same,"growth, % of control",[8],685%
NC1=NC(=O)N2CC12 (stereo not drawn),max response,[2],-4.05% (inactive)
same,"parasite growth remaining, % of DMSO control (lower = more inhibition)",[6],93.9%
same,"parasite growth, % of control (lower = inhibition)",[7],46.3%
same,"growth, % of control",[8],68.6%
C[C@]12COC(=O)C[C@@H]1CC[C@@H]1[C@H]2CC[C@@]2(C)[C@H]1CC[C@]2(C)O,"parasite growth, % of DMSO control",[5],89.9%
same,"parasite growth remaining, % of DMSO control (lower = more inhibition)",[6],96.6%
same,"parasite growth, % of control (lower = inhibition)",[7],93%
CCCCCCCCCCCCCCCC[N+](C)(C)C,Potency,[2],10 µM (active)
same,max response,[3],-5.85% (inactive)
same,Potency,[4],inactive
O=C(Nc1ccncc1)C(=O)c1cn(Cc2ccc(Cl)cc2)c2ccccc12,"parasite growth, % of DMSO control",[5],91%
same,"parasite growth remaining, % of DMSO control (lower = more inhibition)",[6],85.2%
same,"parasite growth, % of control (lower = inhibition)",[7],81.4%
NC(CCP(=O)(O)O)C(=O)O (stereo not drawn),outcome,[1],inactive
same,max response,[2],12.6% (inactive)
CSCC[C@@H](NC(=O)[C@@H](Cc1ccccc1)NC(=O)CNC(=O)CNC(=O)[C@@H](N)Cc1ccc(O)cc1)C(=O)O,"parasite growth, % of DMSO control",[5],92.2%
same,"parasite growth remaining, % of DMSO control (lower = more inhibition)",[6],49.8%
same,"parasite growth, % of control (lower = inhibition)",[7],89.9%
CCN1CCN(C(=O)Cc2ccc(Nc3ncc(F)c(Nc4ccc(C(=O)Nc5ccccc5Cl)cc4)n3)cc2)CC1,"parasite growth, % of DMSO control",[5],6.35%
same,"parasite growth remaining, % of DMSO control (lower = more inhibition)",[6],7.02%
same,"parasite growth, % of control (lower = inhibition)",[7],14.2%
CCC(=O)OC1CCC2C3CCC4=CC(=O)CC[C@@]4(C)C3CC[C@]12C (stereo partly drawn),"parasite growth, % of DMSO control",[5],89.9%
same,"parasite growth remaining, % of DMSO control (lower = more inhibition)",[6],96.4%
same,"parasite growth, % of control (lower = inhibition)",[7],125%
CC(C)(C)[C@]1(O)C[C@@H]2OC(=O)C[C@@]23C(=O)O[C@@H]2OC(=O)[C@H](O)C213 (stereo partly drawn),"parasite growth, % of DMSO control",[5],95%
same,"parasite growth remaining, % of DMSO control (lower = more inhibition)",[6],99.7%
same,"parasite growth, % of control (lower = inhibition)",[7],81.5%
CC=C(C)C(=O)N[C@@H](c1ccccc1)[C@@H](O)C(=O)O[C@H]1C[C@@]2(O)[C@@H](OC(=O)c3ccccc3)[C@@H]3[C@]4(OC(C)=O)CO[C@@H]4C[C@H](O)[C@@]3(C)C(=O)[C@H](OC(C)=O)C(=C1C)C2(C)C,"parasite growth, % of DMSO control",[5],4.24%
same,"parasite growth remaining, % of DMSO control (lower = more inhibition)",[6],14%
same,"parasite growth, % of control (lower = inhibition)",[7],15.6%
CCCCCCCCc1ccc(O)cc1,max response,[2],-6.88% (inactive)
same,max response,[3],-15.8% (inactive) and -26% (inactive)
same,Potency,[4],inactive
CC[C@@H](C(N)=O)N1CCCC1=O,outcome,[1],inactive
same,max response,[2],27.6% (inactive)
same,"parasite growth, % of DMSO control",[5],69.9%
same,"parasite growth remaining, % of DMSO control (lower = more inhibition)",[6],90.5%
same,"parasite growth, % of control (lower = inhibition)",[7],46.9%
same,"growth, % of control",[8],78.5%
O=C(N[C@H]1CN2CCC1CC2)c1ccc(Cl)cc1,outcome,[1],inactive
same,"parasite growth, % of DMSO control",[5],89.4%
same,"parasite growth remaining, % of DMSO control (lower = more inhibition)",[6],82.1%
same,"parasite growth, % of control (lower = inhibition)",[7],31.9%
same,"growth, % of control",[8],71.8%
CC(=O)NCCc1c[nH]c2ccccc12,outcome,[1],inactive
same,max response,[2],17.3% (inactive)
CCN1C[C@]2(OC(=O)c3ccccc3NC(C)=O)CC[C@H](OC)[C@@]34[C@H]5CC6[C@@H](OC)C[C@](O)(C(C[C@@H]23)[C@@H]14)[C@@]5(O)[C@@H]6OC,"parasite growth, % of DMSO control",[5],97%
same,"parasite growth remaining, % of DMSO control (lower = more inhibition)",[6],94%
same,"parasite growth, % of control (lower = inhibition)",[7],72.6%
Oc1ccc2c3c1O[C@H]1c4[nH]c5c(c4C[C@@]4(O)[C@@H](C2)N(CC2CC2)CC[C@]314)C[C@@]1(O)[C@H]2Cc3ccc(O)c4c3[C@@]1(CCN2CC1CC1)[C@H]5O4,outcome,[1],inactive
same,"parasite growth, % of DMSO control",[5],10.3%
same,"parasite growth remaining, % of DMSO control (lower = more inhibition)",[6],25.9%
same,"parasite growth, % of control (lower = inhibition)",[7],13%
O=C(N[C@@H](COc1ccc2[nH]c(=O)[nH]c2c1)c1ccccc1)c1cccn(Cc2ccc(F)c(F)c2)c1=O,"parasite growth, % of DMSO control",[5],50.5%
same,"parasite growth remaining, % of DMSO control (lower = more inhibition)",[6],85.6%
same,"parasite growth, % of control (lower = inhibition)",[7],75.9%
same,"growth, % of control",[8],63.1%
